Design in all cases: scale not given: direction of the effect not stated beside the values
The target of assay [1] is Protein translocase subunit SecA (Escherichia coli (strain K12)) (UniProt P10408). Nature of the assay: Assay to Identify E. coli SecA ATPase Inhibitors. The conditions noted are these: 30 µM. The class given is functional.
In assay [2] the target is T1, Ubiquitin-activating enzyme e1, putative (Leishmania donovani (strain BPK282A1)) (UniProt E9BSI1).
T1 sequence (whole entry): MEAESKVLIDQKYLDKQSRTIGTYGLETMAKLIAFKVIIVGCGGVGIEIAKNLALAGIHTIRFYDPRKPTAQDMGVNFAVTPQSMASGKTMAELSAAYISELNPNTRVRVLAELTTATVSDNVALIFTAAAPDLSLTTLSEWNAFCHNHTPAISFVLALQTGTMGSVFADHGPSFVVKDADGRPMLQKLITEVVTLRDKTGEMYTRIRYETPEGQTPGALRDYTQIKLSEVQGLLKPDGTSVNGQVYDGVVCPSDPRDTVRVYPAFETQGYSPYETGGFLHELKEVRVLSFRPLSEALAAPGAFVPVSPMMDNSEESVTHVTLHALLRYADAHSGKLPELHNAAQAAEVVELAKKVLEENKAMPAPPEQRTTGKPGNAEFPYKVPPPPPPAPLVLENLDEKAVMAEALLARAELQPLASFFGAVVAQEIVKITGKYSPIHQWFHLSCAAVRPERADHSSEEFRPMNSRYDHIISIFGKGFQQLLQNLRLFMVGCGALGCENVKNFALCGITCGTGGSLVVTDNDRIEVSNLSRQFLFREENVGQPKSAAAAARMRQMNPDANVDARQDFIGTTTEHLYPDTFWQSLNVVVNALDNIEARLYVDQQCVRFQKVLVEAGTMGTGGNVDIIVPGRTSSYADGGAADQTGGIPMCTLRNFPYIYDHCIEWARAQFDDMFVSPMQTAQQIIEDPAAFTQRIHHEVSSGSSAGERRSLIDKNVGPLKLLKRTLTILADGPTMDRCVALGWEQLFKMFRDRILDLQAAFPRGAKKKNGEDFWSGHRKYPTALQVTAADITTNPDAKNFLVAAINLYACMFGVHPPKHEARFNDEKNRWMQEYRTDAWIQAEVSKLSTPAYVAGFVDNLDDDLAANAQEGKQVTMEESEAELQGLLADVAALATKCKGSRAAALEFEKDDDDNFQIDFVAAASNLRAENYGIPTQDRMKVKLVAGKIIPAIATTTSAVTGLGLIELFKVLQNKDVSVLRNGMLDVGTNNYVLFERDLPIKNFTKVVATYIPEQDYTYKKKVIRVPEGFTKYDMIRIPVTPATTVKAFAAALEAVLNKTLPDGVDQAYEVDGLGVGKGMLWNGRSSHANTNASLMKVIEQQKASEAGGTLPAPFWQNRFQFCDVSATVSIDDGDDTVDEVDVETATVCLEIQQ
The experiment in a line: Leishmania donovani Ubiquitin Activating Enzyme (LdE1). The class given is functional. To be noted: 30 µM.

Assay [3] has as its target AMP-activated protein kinase, AMPK (Homo sapiens) (UniProt P54646+O43741+P54619+Q9UGJ0+Q9Y478+Q13131+Q9UGI9). Nature of the assay: AMP-dependent Kinase enzyme assay. An in vitro enzyme assay that detects ADP turnover that is directly proportional to AMPK activity. This uses naive AMPK that is activated during the assay with MK-8722. To be noted: 30 µM. The class given is functional.

Assay [4] concerns the target Sialic acid-binding Ig-like lectin 9 (Homo sapiens) (UniProt Q9Y336). The experiment in a line: Hs-Siglec9 ALPHAscreen SOP 20170721. The conditions noted are these: 10 µM.
The subject of the next assay is Trypanosoma cruzi. Nature of the assay: Trypanosoma cruzi phosphomannomutase and mannose-1-phosphate guanylyltransferase assay. The class given is functional. The conditions noted are these: 10 µM.
Assay [5] has as its target T2, Arginase-2, mitochondrial (Homo sapiens) (UniProt P78540).
T2 sequence (whole entry): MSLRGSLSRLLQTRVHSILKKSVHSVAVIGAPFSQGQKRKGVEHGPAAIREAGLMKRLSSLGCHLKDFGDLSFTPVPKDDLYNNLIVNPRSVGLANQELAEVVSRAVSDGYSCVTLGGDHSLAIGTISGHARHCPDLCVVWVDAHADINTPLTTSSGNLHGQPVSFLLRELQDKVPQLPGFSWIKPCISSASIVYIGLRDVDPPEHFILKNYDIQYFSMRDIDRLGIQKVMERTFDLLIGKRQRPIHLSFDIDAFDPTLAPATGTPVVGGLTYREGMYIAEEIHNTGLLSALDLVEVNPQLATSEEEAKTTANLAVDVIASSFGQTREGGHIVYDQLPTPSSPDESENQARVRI
Nature of the assay: in vitro enzyme assay to detect the production of urea directly proportional to the activity of Arginase II. Note: in the data most compounds retested in dose-response had high values. The class given is functional. The conditions noted are these: 33.3 µM.

The target in assay [6] is T3, Proteasome subunit beta (Trypanosoma cruzi) (UniProt O96673).
T3 sequence (whole entry): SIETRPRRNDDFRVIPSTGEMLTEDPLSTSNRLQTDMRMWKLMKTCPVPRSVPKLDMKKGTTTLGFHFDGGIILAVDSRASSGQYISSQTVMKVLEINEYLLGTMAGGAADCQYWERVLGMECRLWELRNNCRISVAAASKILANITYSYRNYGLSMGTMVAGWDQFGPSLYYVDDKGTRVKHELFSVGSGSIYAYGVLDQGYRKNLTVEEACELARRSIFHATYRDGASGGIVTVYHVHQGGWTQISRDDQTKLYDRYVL
Nature of the assay: Trypanosoma cruzi proteasome chymotrypsin-like activity (TcProtChymo) assay. Note: in the data most compounds retested in dose-response had high values. The conditions noted are these: 9.37 µM. The class given is functional.

The species named for another assay is Homo sapiens. The experiment in a line: To identify inhibition of the IFN signalling (Jak-Stat) pathway via expression of an eGFP reporter gene under the control of an IFN-stimulated response element (ISRE) containing MxA promoter. The class given is functional. The conditions noted are these: 30 µM. A general note: A reporter such as luciferase makes a cellular process visible.

Assay [7] concerns the target T4, Tyrosyl-tRNA synthetase, putative (Trypanosoma cruzi (strain CL Brener)) (UniProt Q4DSP6).
T4 sequence (whole entry): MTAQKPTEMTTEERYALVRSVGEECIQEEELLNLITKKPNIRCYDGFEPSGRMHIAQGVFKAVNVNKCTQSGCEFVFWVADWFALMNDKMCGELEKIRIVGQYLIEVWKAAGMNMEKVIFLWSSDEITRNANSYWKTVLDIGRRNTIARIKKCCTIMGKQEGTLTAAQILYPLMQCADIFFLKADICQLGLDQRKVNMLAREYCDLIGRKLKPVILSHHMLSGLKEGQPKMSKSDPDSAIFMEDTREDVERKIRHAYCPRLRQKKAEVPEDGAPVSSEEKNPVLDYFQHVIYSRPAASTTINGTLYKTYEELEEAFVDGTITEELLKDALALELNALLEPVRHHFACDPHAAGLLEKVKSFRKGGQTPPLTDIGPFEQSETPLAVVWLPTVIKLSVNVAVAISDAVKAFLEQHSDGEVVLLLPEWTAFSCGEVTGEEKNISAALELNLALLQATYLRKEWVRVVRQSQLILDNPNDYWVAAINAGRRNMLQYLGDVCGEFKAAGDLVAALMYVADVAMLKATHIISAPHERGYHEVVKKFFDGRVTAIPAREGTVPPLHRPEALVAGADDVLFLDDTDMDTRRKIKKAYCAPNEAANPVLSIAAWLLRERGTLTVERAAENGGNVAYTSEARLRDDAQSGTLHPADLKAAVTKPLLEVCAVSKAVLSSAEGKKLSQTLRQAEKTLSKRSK
The experiment in a line: Trypanosoma cruzi tyrosyl tRNA synthetase (TcYRS) _High Tyrosine SOP. Note: in the data most compounds retested in dose-response had high values. The class given is functional. To be noted: 30 µM.

Assay [8] concerns the target T4, Tyrosyl-tRNA synthetase, putative (Trypanosoma cruzi (strain CL Brener)). The experiment in a line: Trypanosoma cruzi tyrosyl tRNA synthetase (TcYRS) SOP. The class given is functional. To be noted: 30 µM.
Assay [9] concerns the target Chromo domain-containing protein 1 (Saccharomyces cerevisiae (strain ATCC 204508 / S288c) (Baker's yeast)) (UniProt P32657). Nature of the assay: ScCHD-1 Enzyme Inhibition Assay. Note: in the data most compounds retested in dose-response had high values. The class given is functional. The conditions noted are these: 30 µM.

For some assays here: Measured potencies and affinities stand elsewhere.

Chain of Chromo domain-containing protein 1 (Saccharomyces cerevisiae (strain ATCC 204508 / S288c) (Baker's yeast)) (P32657 whole entry, the tested form may be a part): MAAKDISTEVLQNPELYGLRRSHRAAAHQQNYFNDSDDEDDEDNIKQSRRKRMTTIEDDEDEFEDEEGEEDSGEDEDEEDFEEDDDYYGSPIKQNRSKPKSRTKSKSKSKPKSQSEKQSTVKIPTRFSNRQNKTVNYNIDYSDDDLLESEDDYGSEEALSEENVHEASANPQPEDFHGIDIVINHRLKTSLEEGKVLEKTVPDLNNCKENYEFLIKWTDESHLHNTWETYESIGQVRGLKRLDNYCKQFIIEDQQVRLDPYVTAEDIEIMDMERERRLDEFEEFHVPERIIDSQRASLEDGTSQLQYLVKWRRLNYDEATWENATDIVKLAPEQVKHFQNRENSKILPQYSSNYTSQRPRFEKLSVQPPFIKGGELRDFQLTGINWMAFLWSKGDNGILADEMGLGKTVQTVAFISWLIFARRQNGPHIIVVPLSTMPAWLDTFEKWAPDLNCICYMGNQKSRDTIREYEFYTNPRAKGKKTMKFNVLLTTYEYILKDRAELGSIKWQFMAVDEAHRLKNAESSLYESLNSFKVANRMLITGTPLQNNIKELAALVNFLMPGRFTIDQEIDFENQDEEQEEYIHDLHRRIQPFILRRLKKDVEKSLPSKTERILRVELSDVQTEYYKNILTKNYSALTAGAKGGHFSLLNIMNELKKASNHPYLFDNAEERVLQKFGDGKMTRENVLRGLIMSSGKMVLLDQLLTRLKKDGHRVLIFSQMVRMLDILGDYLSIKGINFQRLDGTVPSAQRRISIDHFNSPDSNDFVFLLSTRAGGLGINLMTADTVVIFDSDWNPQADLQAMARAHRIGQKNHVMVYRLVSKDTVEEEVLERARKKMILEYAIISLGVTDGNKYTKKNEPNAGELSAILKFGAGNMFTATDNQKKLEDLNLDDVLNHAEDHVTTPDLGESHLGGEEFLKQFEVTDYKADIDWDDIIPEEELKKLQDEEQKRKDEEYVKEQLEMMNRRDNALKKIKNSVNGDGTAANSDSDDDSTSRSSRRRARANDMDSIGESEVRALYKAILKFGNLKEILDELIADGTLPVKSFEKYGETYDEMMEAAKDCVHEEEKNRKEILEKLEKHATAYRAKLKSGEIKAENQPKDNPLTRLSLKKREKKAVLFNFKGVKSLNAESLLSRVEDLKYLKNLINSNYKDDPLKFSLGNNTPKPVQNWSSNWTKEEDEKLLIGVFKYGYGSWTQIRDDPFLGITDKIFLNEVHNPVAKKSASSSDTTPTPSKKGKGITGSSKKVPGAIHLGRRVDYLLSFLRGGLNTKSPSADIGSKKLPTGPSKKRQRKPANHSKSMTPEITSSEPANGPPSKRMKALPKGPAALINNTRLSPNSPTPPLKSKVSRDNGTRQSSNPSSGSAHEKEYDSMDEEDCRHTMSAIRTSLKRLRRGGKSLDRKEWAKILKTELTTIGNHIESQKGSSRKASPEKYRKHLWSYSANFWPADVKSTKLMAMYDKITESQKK
Chain of Sialic acid-binding Ig-like lectin 9 (Homo sapiens) (Q9Y336 whole entry): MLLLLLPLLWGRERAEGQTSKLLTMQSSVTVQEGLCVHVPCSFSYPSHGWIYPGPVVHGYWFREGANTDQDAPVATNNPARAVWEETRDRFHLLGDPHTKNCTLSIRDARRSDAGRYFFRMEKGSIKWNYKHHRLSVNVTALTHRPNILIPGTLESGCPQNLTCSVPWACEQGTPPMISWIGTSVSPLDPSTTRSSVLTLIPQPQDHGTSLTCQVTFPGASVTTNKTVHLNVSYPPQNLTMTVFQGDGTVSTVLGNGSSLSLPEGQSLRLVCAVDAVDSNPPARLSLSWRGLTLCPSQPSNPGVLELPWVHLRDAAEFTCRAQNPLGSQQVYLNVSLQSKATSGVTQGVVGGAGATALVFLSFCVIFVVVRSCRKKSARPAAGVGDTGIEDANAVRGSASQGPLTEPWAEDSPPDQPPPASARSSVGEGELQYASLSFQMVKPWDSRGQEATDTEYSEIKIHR
Chain of Protein translocase subunit SecA (Escherichia coli (strain K12)) (P10408 whole entry): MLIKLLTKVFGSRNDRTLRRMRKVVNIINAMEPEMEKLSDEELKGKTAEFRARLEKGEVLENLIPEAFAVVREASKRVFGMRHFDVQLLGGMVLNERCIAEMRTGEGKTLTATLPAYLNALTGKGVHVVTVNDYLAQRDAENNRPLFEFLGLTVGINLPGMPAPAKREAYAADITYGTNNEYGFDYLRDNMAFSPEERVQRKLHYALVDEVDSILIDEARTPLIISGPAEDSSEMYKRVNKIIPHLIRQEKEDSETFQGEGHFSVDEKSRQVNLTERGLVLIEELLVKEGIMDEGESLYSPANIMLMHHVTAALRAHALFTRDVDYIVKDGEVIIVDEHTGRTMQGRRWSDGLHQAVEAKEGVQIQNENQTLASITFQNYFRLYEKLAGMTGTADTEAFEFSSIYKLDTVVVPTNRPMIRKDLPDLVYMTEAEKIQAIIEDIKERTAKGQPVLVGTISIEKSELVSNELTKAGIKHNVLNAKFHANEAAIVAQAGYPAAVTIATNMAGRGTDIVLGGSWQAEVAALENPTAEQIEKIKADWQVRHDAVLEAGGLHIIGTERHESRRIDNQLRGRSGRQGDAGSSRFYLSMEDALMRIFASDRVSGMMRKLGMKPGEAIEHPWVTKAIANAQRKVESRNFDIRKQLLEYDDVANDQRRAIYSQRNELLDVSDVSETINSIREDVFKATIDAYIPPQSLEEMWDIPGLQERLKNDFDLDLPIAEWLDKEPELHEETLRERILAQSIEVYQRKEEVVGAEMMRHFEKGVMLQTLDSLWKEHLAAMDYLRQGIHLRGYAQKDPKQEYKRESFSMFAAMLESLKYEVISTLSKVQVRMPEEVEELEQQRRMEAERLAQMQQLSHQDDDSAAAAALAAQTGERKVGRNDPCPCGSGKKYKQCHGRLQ

Consider `CCN1CCN(c2ccc(F)cc2C(C)NCc2noc(C)n2)CC1` (stereo not given), for which the Percent Effect in assay [1] was -1.18%; in assay [2], -8.11%; in [3] it was -2.95%; in assay [4] it was -6.13%; with Trypanosoma cruzi it was -1.27%; in [5] it was 1.74%. Besides, the Percent Effect in [6] is 2.83%; in the assay listed under Homo sapiens, -7.51%; in [7], 1.07%; in assay [8], 1.24%; in assay [9] it was -0.843%.

`O=C(CO)N1CCC(c2cncc(-c3cccc(Cl)c3)n2)CC1`: the Percent Effect is -2.26% in assay [1]; -2.67% in [2]; 27.8% in assay [3]; -7.86% in assay [4]; 8.27% in the assay with Trypanosoma cruzi; 138% in assay [5]. Besides, the Percent Effect is 15.9% in [6]; 6.85% in the assay filed under Homo sapiens; 11.7% in assay [7]; 16.7% in [8]; -5.15% in assay [9].

In the case of `CC(C)CN1CCC(C(=O)Nc2cc(C(F)(F)F)c[nH]c2=O)CC1`, the Percent Effect is -7.9% in assay [1]; 10.4% in assay [2]; 4.55% in assay [3]; 14.9% in assay [4]; 6.37% with Trypanosoma cruzi; -2.13% in [5]. Further, the Percent Effect is 1.18% in assay [6]; -6.76% in the assay filed under Homo sapiens; 5.83% in assay [7]; 21.9% in assay [8]; -10.2% in [9].

With `Cn1cc(-c2nc(CN3CCN(CCO)CC3)cs2)cn1`, the Percent Effect in assay [1] was 0.128%; in assay [2] it was 15.8%; in assay [3], 4.54%; in assay [4], -2.39%; in the assay with Trypanosoma cruzi, -0.376%; in assay [5], -1.53%. The Percent Effect is 21.9% in assay [6]; 17% in the assay filed under Homo sapiens; 9.31% in [7]; 19.5% in assay [8]; -10.9% in assay [9].

As to `COCCN1CCN(CCCS(C)(=O)=O)CC1C` (stereo not given), the Percent Effect in assay [1] was -5.52%; in assay [2] it was 21.6%; in assay [3] it was -8.32%; in [4], 7.36%; in the assay with Trypanosoma cruzi, 9.56%; in assay [5] it was 0.924%. Moreover, the Percent Effect was found to be 9.16% in [6]; 4.15% in the assay filed under Homo sapiens; 9.9% in assay [7]; 28.1% in assay [8]; 52% in [9].

For the molecule `CN(C)C(=O)COCc1cncc2c1CCN(Cc1cnn(C)c1)C2`, the Percent Effect was -4.54% in assay [1]; 10.4% in [2]; 1.37% in [3]; 20% in assay [4]; 0.0983% with Trypanosoma cruzi; -6.9% in assay [5]. For the same molecule, the Percent Effect in assay [6] was 11.8%; in the assay filed under Homo sapiens it was 10.6%; in assay [7], 3.23%; in assay [8], 8.64%; in [9] it was -2.53%.

On to `Cc1ccc(C(=O)N2CCO[C@H]3[C@@H](OCc4ccccn4)CC[C@@H]32)o1`, for which the Percent Effect in assay [1] was -2.21%; in assay [2], 10.4%; in assay [3] it was -8.74%; in assay [4] it was 3.45%; in the assay on Trypanosoma cruzi, -4.44%; in [5], 11%. The Percent Effect in assay [6] was 12.7%; in the assay filed under Homo sapiens, 11.5%; in assay [7], -1.06%; in assay [8], -8.97%; in assay [9], -6.69%.

For `O=C(CCc1nccs1)N1CCN(c2ncccn2)CC1`, the Percent Effect in assay [1] was -10.4%; in assay [2] it was -7.79%; in [3], -1.74%; in assay [4], -4.24%; in the assay on Trypanosoma cruzi, 7.93%; in assay [5] it was -0.632%. Moreover, the Percent Effect in assay [6] was 9.3%; in the assay filed under Homo sapiens it was 1.03%; in assay [7], 5.71%; in assay [8], 18.8%; in assay [9], -11%.

As for `O=C(COc1coc(CN2CCOCC2)cc1=O)c1ccc(Cl)cc1`, the Percent Effect in assay [1] is -3.55%; in assay [2], 2.63%; in assay [3], 5.88%; in assay [4], 11%; with Trypanosoma cruzi, -2.04%; in [5], -11.8%. For the same molecule, the Percent Effect in [6] was 12%; in the assay listed under Homo sapiens, 20.8%; in assay [7], -1.06%; in [8], 0%; in assay [9], -0.42%.

Turning to `CC(C)Oc1cccc(C(O)CNC(=O)CCc2ccncc2)c1` (stereo not given), the Percent Effect was -3.24% in assay [1]; -5.48% in assay [2]; 2.43% in [3]; 13.4% in assay [4]; -3.97% in the assay with Trypanosoma cruzi; -7.58% in assay [5]. The Percent Effect worked out at 3.85% in [6]; 0.683% in the assay listed under Homo sapiens; 1.04% in assay [7]; 3.7% in assay [8]; 5.03% in assay [9].

Values taken from ChEMBL document CHEMBL3988442, “University of Dundee, Small-Polar-MMV Screening Library” (2021).
